Four molecules from PubChem BioAssay (EPA / NIEHS) can be followed below.

Active and inactive are the calls of the source. Rule for the calls: active = hit-call score of the fitted dose curve at least 0.9, where 1 is the maximum; inactive = score below 0.9.

Holding throughout (conditions): mRNA level, 48 h; actives raise or lower the signal
Read-out in one assay: HGF (gene 3082)
In words: LTEA_HepaRG_HGF: Life Technologies and Expression Analysis (LTEA) Assay for Hepatocyte Growth Facto (HGF) using HepaRG (AID 2283505). Put shortly: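 Read-out is HGF transcript level by qRT-PCR, normalized to three housekeeping genes, fitted bidirectionally against 0.5% DMSO vehicle. Human HepaRG cells received test chemicals for 48 h at up to 100 uM.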

Read-out in assay [1]: Insulin Like Growth Factor 1 (IGF1), IGF1 (gene 3479)
In words: LTEA_HepaRG_IGF1: Life Technologies and Expression Analysis (LTEA) Assay for Insulin Like Growth Factor 1 (IGF1) using HepaRG (AID 2283506). Summed up:
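Cells are thawed, plated and cultured 48 h, then exposed in duplicate to chemical (highest 100 uM, half-log steps, 0.5% DMSO) for another 48 h. Total RNA is analysed by Fluidigm qRT-PCR for IGF1 expression relative to vehicle.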

Read-out in assay [2]: Intercellular Adhesion Molecule 1 (ICAM1), ICAM1 (gene 3383)
Description: LTEA_HepaRG_ICAM1: Life Technologies and Expression Analysis (LTEA) Assay for Intercellular Adhesion Molecule 1 (ICAM1) using HepaRG (AID 2283507). Summed up: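 Readout is qRT-PCR mRNA level, normalized to three housekeeping genes and fitted bidirectionally against 0.5% DMSO vehicle. Human HepaRG cultures received compound for 48 h, top concentration 100 uM with half-log dilutions.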

Read-out in assay [3]: Interleukin 6 (IL6), IL6 (gene 3569)
In words: LTEA_HepaRG_IL6: Life Technologies and Expression Analysis (LTEA) Assay for Interleukin 6 (IL6) using HepaRG (AID 2283509). Put shortly:
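Changes in IL6 mRNA, up or down relative to 0.5% DMSO controls, were derived from concentration-response curves in human HepaRG cells treated for 48 h at up to 100 uM, with ACTB, GAPDH and POLR2A as normalizers.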

Read-out in assay [4]: Interleukin 6 Receptor (IL6R), IL6R (gene 3570)
Description: LTEA_HepaRG_IL6R: Life Technologies and Expression Analysis (LTEA) Assay for Interleukin 6 Receptor (IL6R) using HepaRG (AID 2283510). Summed up:
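Cells were thawed, plated and cultured 48 h, then medium was changed to serum-free induction medium. Chemicals were added in duplicate (100 uM top, half-log steps, 0.5% DMSO) for 48 h. Lysates were analyzed by qRT-PCR for IL6R expression.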

Read-out in assay [5]: Potassium channel subfamily K member 1 (KCNK1), KCNK1 (gene 3775)
In words: LTEA_HepaRG_KCNK1: Life Technologies and Expression Analysis (LTEA) Assay for Potassium channel subfamily K member 1 (KCNK1) using HepaRG (AID 2283511). Put shortly: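 Human HepaRG cultures receive test chemicals for 48 h in 0.5% DMSO, top concentration 100 uM with half-log dilutions. Induction or suppression of KCNK1 mRNA relative to DMSO is derived by bidirectional fitting of qRT-PCR data.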

Read-out in assay [6]: Keratin 19 (KRT19), KRT19 (gene 3880)
Description: LTEA_HepaRG_KRT19: Life Technologies and Expression Analysis (LTEA) Assay for Keratin 19 (KRT19) using HepaRG (AID 2283512). Summed up: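 KRT19 transcript levels, measured by Fluidigm qRT-PCR against three housekeeping genes, are fitted for gain or loss of signal relative to DMSO. Human HepaRG cells receive test chemicals (top 100 uM, half-log steps, 0.5% DMSO) for 48 hours.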

Read-out in assay [7]: JUN Transcription Factor, JUN (gene 3725)
In words: LTEA_HepaRG_JUN: Life Technologies and Expression Analysis (LTEA) Assay for JUN Transcription Factor using HepaRG (AID 2283513). Summed up: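 Read-out is JUN transcript level by TaqMan qRT-PCR, normalized to ACTB, GAPDH and POLR2A, after 48 h chemical treatment of HepaRG cells. Concentration-response spanned eight half-log points up to 100 uM in 0.5% DMSO.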

Read-out in assay [8]: Lipase C (LIPC), LIPC (gene 3990)
In words: LTEA_HepaRG_LIPC: Life Technologies and Expression Analysis (LTEA) Assay for Lipase C (LIPC) using HepaRG (AID 2283514). Summed up:
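In this multiplexed gene-expression screen, human HepaRG cultures received test chemicals for 48 h across eight concentrations with 100 uM highest, in duplicate. Values reflect LIPC mRNA induction or suppression versus DMSO vehicle, from normalized qRT-PCR.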

Read-out in assay [9]: Lipoprotein lipase (LPL), LPL (gene 4023)
In words: LTEA_HepaRG_LPL: Life Technologies and Expression Analysis (LTEA) Assay for Lipoprotein lipase (LPL) using HepaRG (AID 2283515). Put shortly: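 Concentration-response testing used half-log steps from 100 uM in 0.5% DMSO on human HepaRG cells, 48 h, duplicate wells. Phenobarbital 1 mM served as induction control; LPL mRNA was normalized to ACTB, GAPDH, POLR2A.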

Read-out in assay [10]: MicroRNA 122 (MIR122), gene 406906
In words: LTEA_HepaRG_MIR122: Life Technologies and Expression Analysis (LTEA) Assay for MicroRNA 122 (MIR122) using HepaRG (AID 2283516). Note: the transcript read is the microRNA miR-122. Put shortly:
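Human liver HepaRG cultures receive test chemicals for 48 h at eight half-log concentrations from 100 uM. Expression is quantified by qRT-PCR with ACTB/GAPDH/POLR2A normalization and fitted bidirectionally against 0.5% DMSO.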

Read-out in assay [11]: matrix metalloproteinase-10 (MMP10), MMP10 (gene 4319)
In words: LTEA_HepaRG_MMP10: Life Technologies and Expression Analysis (LTEA) Assay for matrix metalloproteinase-10 (MMP10) using HepaRG (AID 2283517). Summed up:
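In differentiated HepaRG cultures kept in 0.5% DMSO, test chemicals act for 48 h over an eight-point range with a top dose of 100 uM. Expression is then quantified by TaqMan RT-PCR against ACTB, GAPDH and POLR2A.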

Read-out in the next assay: MYC, MYC (gene 4609)
In words: LTEA_HepaRG_MYC: Life Technologies and Expression Analysis (LTEA) Assay for MYC using HepaRG (AID 2283518). Summed up:
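HepaRG, ~100,000 cells/well, collagen I; 48 h plating; serum-free induction medium; 48 h dosing, duplicate, 100 uM top, half-log, 0.5% DMSO; total RNA → qRT-PCR MYC; gain/loss fit vs DMSO.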

Read-out in assay [12]: matrix metalloproteinase-3 (MMP3), MMP3 (gene 4314)
In words: LTEA_HepaRG_MMP3: Life Technologies and Expression Analysis (LTEA) Assay for matrix metalloproteinase-3 (MMP3) using HepaRG (AID 2283519). Put shortly: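 Human liver HepaRG cultures received chemicals (top concentration 100 uM, 0.5% DMSO) for 48 h in duplicate. MMP3 mRNA induction or loss was then assessed via TaqMan qRT-PCR with housekeeping-gene normalisation.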

Read-out in assay [13]: Paternally Expressed 10 (PEG10), PEG10 (gene 23089)
In words: LTEA_HepaRG_PEG10: Life Technologies and Expression Analysis (LTEA) Assay for Paternally Expressed 10 (PEG10) using HepaRG (AID 2283520).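 For AC50: PEG10 transcript by qRT-PCR normalised to ACTB GAPDH and POLR2A.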 Summed up: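 Human HepaRG cultures are dosed for 48 h across an eight-point half-log series starting at 100 uM, with 0.5% DMSO as vehicle and baseline. Gain or loss of PEG10 transcript is measured by qRT-PCR and fitted in both directions.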

Read-out in assay [14]: Nuclear factor NF-kappa-B p105 subunit (Homo sapiens) (UniProt P19838)
Description: LTEA_HepaRG_NFKB1: Life Technologies and Expression Analysis (LTEA) Assay for Nuclear Factor Kappa B Subunit 1 (NFKB1) using HepaRG (AID 2283521).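 Note: TaqMan qRT-PCR transcript normalised to ACTB GAPDH and POLR2A housekeeping genes.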 Summed up:
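Differentiated human HepaRG cells were exposed for 48 h in serum-free induction medium to eight concentrations (top 100 uM, half-log steps, 0.5% DMSO), in duplicate. NFKB1 mRNA was measured by TaqMan qRT-PCR, normalized to ACTB/GAPDH/POLR2A, and fitted bidirectionally against DMSO.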

Read-out in assay [15]: Protein phosphatase 2A (PPP2R4), PTPA (gene 5524)
Description: LTEA_HepaRG_PPP2R4: Life Technologies and Expression Analysis (LTEA) Assay for Protein phosphatase 2A (PPP2R4) using HepaRG (AID 2283522). Put shortly:
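Cells were plated, cultured 48 h, switched to serum-free induction medium, then dosed for 48 h (8 points, max 100 uM, 0.5% DMSO). RNA was isolated and PPP2R4 expression measured by TaqMan qRT-PCR.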

Read-out in assay [16]: Phosphatase and tensin (PTEN), PTEN (gene 5728)
Description: LTEA_HepaRG_PTEN: Life Technologies and Expression Analysis (LTEA) Assay for Phosphatase and tensin (PTEN) using HepaRG (AID 2283523). Summed up: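 Expression of PTEN is quantified in the human liver line HepaRG following two days of dosing (top concentration 100 uM, half-log dilutions, 0.5% DMSO). Values derive from bidirectional curve fitting relative to DMSO controls.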

Read-out in assay [17]: solute carrier (SLC22A1), SLC22A1 (gene 6580)
In words: LTEA_HepaRG_SLC22A1: Life Technologies and Expression Analysis (LTEA) Assay for solute carrier (SLC22A1) using HepaRG (AID 2283524). Put shortly: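 Transcript induction or suppression of SLC22A1 in human HepaRG cultures is scored after 48 h chemical treatment, with DMSO (0.5%) as baseline for bidirectional fitting. Concentrations span eight half-log points topping at 100 uM.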

Read-out in assay [18]: Insulin-like growth factor-binding protein 1 (IGFBP1), IGFBP1 (gene 3484)
Description: LTEA_HepaRG_IGFBP1: Life Technologies and Expression Analysis (LTEA) Assay for Insulin-like growth factor-binding protein 1 (IGFBP1) using HepaRG (AID 2283508). Summed up: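 Thawed HepaRG cells are plated for 48 h, switched to serum-free induction medium, then dosed in duplicate for another 48 h (100 uM top, half-log steps). Lysates in RLT go to qRT-PCR, and gain or loss of signal is fitted relative to vehicle.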

Chain of Nuclear factor NF-kappa-B p105 subunit (Homo sapiens) (P19838 whole entry, looked up): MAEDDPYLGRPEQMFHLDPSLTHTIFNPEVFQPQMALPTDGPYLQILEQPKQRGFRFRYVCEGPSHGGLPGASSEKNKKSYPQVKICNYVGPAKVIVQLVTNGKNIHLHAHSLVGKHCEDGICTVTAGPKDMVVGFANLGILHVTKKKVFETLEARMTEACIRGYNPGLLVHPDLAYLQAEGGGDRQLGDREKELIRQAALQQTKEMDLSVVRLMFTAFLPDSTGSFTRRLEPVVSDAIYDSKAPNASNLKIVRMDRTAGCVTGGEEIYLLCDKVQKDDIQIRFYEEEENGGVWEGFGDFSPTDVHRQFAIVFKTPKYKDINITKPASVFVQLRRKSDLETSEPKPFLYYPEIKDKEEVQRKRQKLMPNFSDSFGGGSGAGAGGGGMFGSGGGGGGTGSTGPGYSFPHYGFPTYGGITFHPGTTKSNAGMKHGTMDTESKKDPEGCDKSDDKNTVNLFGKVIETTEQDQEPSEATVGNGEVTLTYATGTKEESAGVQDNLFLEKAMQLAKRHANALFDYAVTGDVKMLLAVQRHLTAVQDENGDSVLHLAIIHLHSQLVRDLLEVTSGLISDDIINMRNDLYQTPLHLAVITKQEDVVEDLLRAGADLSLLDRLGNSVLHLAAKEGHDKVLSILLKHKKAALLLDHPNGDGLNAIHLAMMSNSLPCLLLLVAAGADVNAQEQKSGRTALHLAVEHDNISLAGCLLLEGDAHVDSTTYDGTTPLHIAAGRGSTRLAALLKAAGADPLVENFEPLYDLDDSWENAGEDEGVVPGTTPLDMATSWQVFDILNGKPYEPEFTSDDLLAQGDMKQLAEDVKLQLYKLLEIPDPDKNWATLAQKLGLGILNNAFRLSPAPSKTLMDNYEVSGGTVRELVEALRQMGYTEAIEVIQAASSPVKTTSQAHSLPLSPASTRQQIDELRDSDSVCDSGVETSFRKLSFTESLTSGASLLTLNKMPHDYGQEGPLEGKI

The term AC50 denotes the midpoint of the concentration-response curve, whichever way the signal moves. Turning to `C=CC(=O)NCNC(=O)C=C`, the molecule was classed as inactive (with HGF (gene 3082); in assay [2]; in assay [4]; in assay [5]; in [6]; in assay [7]). Also, the outcome in [8] is “inactive”; in [9] it was “inactive”; in assay [10], “inactive”; in [11], “inactive”; with MYC, MYC (gene 4609), “inactive”; in assay [12] it was “inactive”. In addition, the call in [13], in assay [14], in assay [15] and in [16] was inactive. Further, the AC50 was 50 µM (active) in assay [1], 50 µM (active) in assay [3] and 30.6 µM (active) in [17].

Turning to `Cc1ccccc1[N+](=O)[O-]`, the molecule was classed as inactive (with HGF (gene 3082); in assay [1]; in [2]; in assay [18]; in assay [3]; in [4]). In addition, the outcome was “inactive” in assay [6]; “inactive” in assay [8]; “inactive” in assay [9]; “inactive” in assay [10]; “inactive” in assay [11]; “inactive” with MYC, MYC (gene 4609). Also, the molecule was classed as inactive in assay [12], in assay [13], in assay [14], in assay [15], in assay [16] and in [17].

On to `CN(C)CCO`, for which the result (with HGF (gene 3082); in assay [1]; in assay [2]; in assay [18]; in [3]; in [4]) was inactive. Also, the outcome is “inactive” in [6]; “inactive” in assay [8]; “inactive” in [9]; “inactive” in [10]; “inactive” in assay [11]; “inactive” in the assay with MYC, MYC (gene 4609). For the same molecule, the result in assay [12], in [13], in assay [14], in assay [15], in assay [16] and in [17] was inactive.

As for `Cc1cc(-c2ccc(N)c(C)c2)ccc1N`, the call (with HGF (gene 3082); in [1]; in assay [2]; in assay [18]; in [3]; in assay [4]) was inactive. Moreover, the outcome was “inactive” in [8]; “inactive” in [10]; “inactive” in assay [11]; “inactive” with MYC, MYC (gene 4609); “inactive” in assay [12]; “inactive” in assay [15]. Moreover, the call in assay [16] was inactive. The AC50 in assay [6] is 30.8 µM (active); in assay [9], 50 µM (active); in [13] it was 33.7 µM (active); in assay [17] it was 50 µM (active).
